From PubChem
Compounds with a hit are over-represented: about 6.8% of the library has one in this group of screens.
Spn PMK inh – inhibitors of Streptococcus pneumoniae phosphomevalonate kinase. AID 539. inhibition, % at 10 µM. 65,000 compounds, 0.49% hits. purified PMK, PK/LDH-coupled NADH absorbance 340 nm;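 active means top-ranked compounds by inhibition in the single 10 µM screen, taking a fixed number of the strongest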
MK inhibit – S. pneumoniae mevalonate kinase inhibition. purified MK, PK/LDH-coupled NADH absorbance 340 nm. inhibition, % at 10 µM. 65,000 compounds, 0.48% hits;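 active means ranked among the strongest by inhibition in the single 10 µM screen, a fixed top-ranked set picked for dose follow-up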
NADH enzymes – inhibitors of enzymes used to reach an NAD/NADH endpoint | 65,000 compounds, 0.02% hits | AID 774 | coupled PK/LDH NADH assays, four targets | IC50, µM (doses to about 10 µM);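 active means single-dose screening hits from any of four coupled enzyme assays that gave an IC50 when retested across doses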;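 further: the DPM-DC format reads NADH fluorescence rather than 340 nm absorbance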
Spn DPM-DC inh – blocks S. pneumoniae diphosphomevalonate decarboxylase. purified DPM-DC, PK/LDH coupled NADH fluorescence. calls only at 10 µM. 65,000 compounds, 0.49% hits;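 active means the 320 compounds with the highest percent inhibition in the single-dose primary screen, excluding strongly autofluorescent ones, cut at about 32% in these data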;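 further: kinetic rate of NADH fluorescence loss reporting ADP formed by the decarboxylase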
Fluor 339 460 – intrinsic fluorescence of library compounds, ex339/em460 – biochemical, MLSMR library, data from DPM-DC assay, artefact control, profiling panel | compound autofluorescence, ex339/em460 nm, NADH buffer; stronger effect = higher value; 1 = no-compound wells, NADH background | fluorescence fold increase at 10 µM | 65,000 compounds, 5.5% hits | AID 709;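 active means at 10 µM, mean starting fluorescence two-fold or more over control wells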;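 further: signal is the first read of a kinetic run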
Abs 340nm – compound absorbs light at 340 nm; AID 708; fold change at 10 µM; 65,000 tested, under 10 active; compound absorbance at 340 nm, fold over control;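 active means at 10 µM dose, initial 340 nm absorbance at least 2 fold that of control wells; inactive means change under 2 fold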;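 further: initial absorbance extrapolated from kinetic A340 decline of NADH oxidation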
Large screens that a line does not name were inactive; [ ] = dose if it differs, or a comment.

O=C(NC12CC3CC(CC(C3)C1)C2)c1cc2nc(-c3ccco3)cc(C(F)(F)F)n2n1	Fluor 339 460 2.9
Cc1cc(C)c2c(N)c(C(=O)N3CCN(c4ncccn4)CC3)sc2n1	Fluor 339 460 2.2
C=CCn1c(=N)c(C(=O)NCCCOC)cc2c(=O)n3ccccc3nc21	Fluor 339 460 3.7 (not shown: Spn DPM-DC inh)
CC(C)NC(=O)c1ccc(CS(=O)(=O)c2ccc(Br)cc2)o1	none
CC(C)OC(=O)c1nnn(-c2nonc2N)c1CN1CCCCCC1	none
CCC1Oc2ccc(C)cc2N(CC(=O)NCc2cccc(OC)c2)C1=O (stereo not given)	none
CC(=O)C(C)Oc1ccc2c3c(c(=O)oc2c1)CCCC3 (stereo not given)	Fluor 339 460 2.1 (not shown: Spn DPM-DC inh)
CCOc1ccc(NC(=O)CSc2n[nH]c(=O)n2-c2ccccc2)cc1	none
CCN(CC)c1ccc(NC(=O)c2ccc(Br)o2)c(C)c1	none
CCC(CC)C(=O)Nc1c2c(nn1-c1ccc(OC)cc1)CS(=O)C2 (stereo not given)	none
Cc1sc2nc(SCC(=O)c3cc(C)n(CC4CCCO4)c3C)n(C(C)C)c(=O)c2c1C (stereo not given)	none
CCOC(=O)c1cnn2c1[nH]c(=O)c1ccccc12	Fluor 339 460 2.3 (not shown: Spn DPM-DC inh)
Cc1nn(Cc2ccccc2)c2sc(C(=O)N3CCN(Cc4ccc5c(c4)OCO5)CC3)cc12	none
CCC1CCCCN1C(=O)CSc1nnc(-c2cccs2)o1 (stereo not given)	none
CCCN1CCC(N(C)CCc2ccc(OC)c(OC)c2)CC1	none
O=C(Nc1cccc2ccccc12)c1cnccn1	Spn PMK inh 25
Cc1cc(NC(=O)c2cc(-c3ccncc3)nc3c(C)cccc23)no1	Fluor 339 460 2.7
CCOc1ccccc1-c1nc2c([nH]1)c(=O)n(C)c(=O)n2C	Fluor 339 460 2.93
CCOC(=O)c1nn(-c2ccc3c(c2)CCN3C(C)=O)cc1O	Fluor 339 460 2.2 (not shown: Spn DPM-DC inh)
COC(=O)c1ccc(Nc2ncnc3c2cnn3-c2cccc(C)c2)cc1	Fluor 339 460 2.15 (not shown: Spn DPM-DC inh)
Cn1nc(-c2ccc(Cl)cc2)c2cc(C(=O)NCCCN3CCOCC3)sc21	Fluor 339 460 2.1 (not shown: Spn DPM-DC inh)
N#Cc1c(-c2cccs2)cc(-c2ccccn2)nc1N	Fluor 339 460 3.8 (not shown: Spn DPM-DC inh)
CC(C)c1nc2oc3c(NCc4ccccn4)ncnc3c2c2c1COC(C)(C)C2	Spn DPM-DC inh active, Fluor 339 460 3
CCCCNC(=O)CSc1nc2ccccc2c(=O)n1C1CCCC1	none
O=C(Cc1ccccc1)Nc1ccc2oc(-c3cccnc3)nc2c1	Fluor 339 460 2.3 (not shown: Spn DPM-DC inh)
C=CCn1c(NC(=O)c2ccco2)c(S(=O)(=O)c2ccccc2)c2nc3ccccc3nc21	Fluor 339 460 3.81 (not shown: Spn DPM-DC inh)
Cc1cccc(-c2cc3nc4c(c(N5CCC6(CC5)OCCO6)n3n2)CCCC4)c1	none
O=C(COc1nnc2ccccn12)N1CCN(S(=O)(=O)c2ccccc2)CC1	Fluor 339 460 3.4 (not shown: Spn DPM-DC inh)
CCCCc1cc(=O)oc2cc(C)cc(OC(C)C(=O)O)c12 (stereo not given)	Fluor 339 460 2.98 (not shown: Spn DPM-DC inh)
CCOC(=O)Cc1c(C)c2c(C)nn(-c3ccccc3)c2oc1=O	Fluor 339 460 2.3
Cc1ccc(-n2nc(C(=O)NCc3ccco3)c3c4ccccc4n(C)c3c2=O)cc1	Fluor 339 460 2.2
O=C(NCc1ccco1)c1nc2nc(-c3cccs3)cc(C(F)(F)F)n2n1	Fluor 339 460 3.8 (not shown: Spn DPM-DC inh)
CCOc1ccccc1COC(=O)c1cccc(-n2cnnn2)c1	none
COc1cccc(NC(=O)Cn2c(SCC(=O)N3CCOCC3)nc3ccccc32)c1	none
CC(=O)c1cccc(NC(=O)c2nccnc2C(=O)O)c1	none
Nc1nc(-c2ccco2)c(-c2ccco2)s1	none
CCN(Cc1ccccc1)S(=O)(=O)c1nc2nc(C)c(C)c(C)n2n1	none
O=C(Nc1cc(Cl)ccc1O)c1cc2n(n1)C(C(F)(F)F)CC(c1ccc3c(c1)OCO3)N2 (stereo not given)	none
Cc1ccc(N2CC(C(=O)NCC3CCCO3)CC2=O)cc1Cl (stereo not given)	none
CCOC(=O)c1oc2ccc3c(c2c1C)C(=O)CC1(CCN(C(=O)OCC)CC1)O3	none
Cc1cc(C)c2nc(-c3ccccn3)cc(C(=O)Nc3cc(C)on3)c2c1	Fluor 339 460 3.1
C=CCn1c(=N)c(C(=O)NCCCOC)cc2c(=O)n3cc(C)ccc3nc21	Fluor 339 460 3.8 (not shown: Spn DPM-DC inh)
Cc1ccc(-c2nc(C#N)c(NCc3ccco3)o2)cc1	Fluor 339 460 3.7 (not shown: Spn DPM-DC inh)
CCOC(=O)c1nn(-c2ccccc2)c(C(=O)OCC)c1N	Fluor 339 460 3.84 (not shown: Spn DPM-DC inh)
CCOc1ccc2[nH]c(=O)c(C(c3nnnn3C3CCCCC3)N3CCN(CC)CC3)cc2c1 (stereo not given)	Fluor 339 460 3.74 (not shown: Spn DPM-DC inh)
C/C(N)=C(/C#N)C(=O)CSc1nnnn1-c1ccc(C)cc1C	none
CCOC(=O)c1cnn2c(N)c(C#N)nnc12	none
CCOC(=O)N1CCN(C(=O)c2ccc3nc4ccc(Cl)cc4c(=O)n3c2)CC1	Fluor 339 460 4.9 (not shown: Spn DPM-DC inh)
Cc1ccc(-c2c(C)c(-c3ccc(F)cc3)nc(N)c2C#N)o1	Fluor 339 460 3
Cn1c(=O)n(CC(=O)OCc2ccccc2)c(=O)c2c1nc1n2CCCN1C1CCCCC1	none
COc1ccc(-n2cnc3c(cnn3CCC#N)c2=N)cc1	none
COc1ccc(S(=O)(=O)Nc2ccccc2C(=O)NCc2ccco2)cc1	Fluor 339 460 3.6 (not shown: Spn DPM-DC inh)
Cc1ccc2nc(CCc3nc4ccc(C)cc4o3)oc2c1	none (no result: MK inhibit)
CCOc1ncccc1C(=O)Nc1ccc(-c2cn3ccsc3n2)cc1	Fluor 339 460 2.1 (not shown: Spn DPM-DC inh)
COc1ccc(N2CCN(C(=O)c3cn(C)c(=O)c4c3c3ccccc3n4C)CC2)cc1	none
Cc1cc(-c2ccc(Cl)cc2)n2nc(N)nc2n1	Fluor 339 460 3.6 (not shown: Spn DPM-DC inh)
Cc1ccc2cc(C(c3nnnn3C(C)(C)C)N3CCCC3)c(=O)[nH]c2c1C (stereo not given)	none
CC(=O)c1ccc(N2CCN(c3ccc(C(F)(F)F)cn3)CC2)cc1	Spn PMK inh 40
CCOc1ccc2[nH]c(=O)c(C(c3nnnn3Cc3ccco3)N3CCCC(C)C3)cc2c1 (stereo not given)	Fluor 339 460 2.17
O=c1oc2c(CN3CCCCCC3)c(O)ccc2cc1-c1nc2ccccc2[nH]1	Fluor 339 460 4.7 (not shown: Spn DPM-DC inh)
Cc1cc(N2CCCC2)n2nc(C)nc2n1	none
Nc1nc(N2CCN(C/C=C/c3ccccc3)CC2)nc2ccccc12	none
O=C(c1noc2c1CCc1ccccc1-2)N1CCc2ccccc2C1	none
COC(=O)c1nn(-c2c(C)n(C)n(-c3ccccc3)c2=O)cc1O	none
